The panel holds about 79,000 compounds, 15% with a hit somewhere; the sample as a whole holds those more often. Calls of active or inactive are those of the source. No stated cut-off is given here; in the data, active means growth inhibition above about 70%; inactive means the rest.
Legend:
[1] = NCI Yeast Anticancer Drug Screen. Data for the rad52 strain (AID 147);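 further: 0% = growth of vehicle-treated control cultures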; conditions: S. cerevisiae rad52 mutant growth inhibition, hits give high values
How it was run: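 Here a repair-compromised yeast strain receives each compound; its growth is then quantified and normalised to vehicle-only controls.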

[2] = NCI Yeast Anticancer Drug Screen. Data for the wt1 strain (AID 149);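 further: 0% = growth of vehicle-treated wt1 cultures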; conditions: S. cerevisiae wt1 strain (SPY 50644) growth inhibition, hits give high values
How it was run: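 Compounds are added to wt1 yeast cultures. Growth is then measured. Inhibition is expressed relative to vehicle-treated controls.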

[3] = NCI Yeast Anticancer Drug Screen. Data for the rad50EPP+ strain (AID 151);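 further: 0% = growth of vehicle-treated control cultures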; conditions: S. cerevisiae rad50 mutant strain, hits give high values
How it was run: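 Read-out is yeast growth inhibition relative to vehicle; cells used were the rad50EPP+ strain.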

[4] = NCI Yeast Anticancer Drug Screen. Data for the mgt1 strain (AID 153); conditions: S. cerevisiae mgt1 mutant growth inhibition, hits give high values
How it was run: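 Measured: inhibition of mgt1 yeast growth by compound, normalized to vehicle-treated cultures.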

[5] = NCI Yeast Anticancer Drug Screen. Data for the rad50 strain (AID 155);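 further: 0% = growth of vehicle-only cultures of the same strain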; conditions: S. cerevisiae rad50 strain growth inhibition, hits give high values
How it was run: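 Inhibition values express reduced yeast growth in compound-treated cultures relative to vehicle-treated controls.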

[6] = NCI Yeast Anticancer Drug Screen. Data for the mec2-1 strain (AID 157); conditions: S. cerevisiae mec2-1 strain, hits give high values
How it was run: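 Using mec2-1 yeast: add compound, measure growth, express inhibition versus vehicle-treated cultures.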

[7] = NCI Yeast Anticancer Drug Screen. Data for the rad14 strain (AID 159);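 further: 0% = growth of vehicle-treated control cultures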; conditions: S. cerevisiae rad14 strain growth inhibition, hits give high values
How it was run: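 A mutant yeast strain defective in DNA damage repair is treated with compound; inhibition of its growth is scored against untreated, vehicle-exposed cultures.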

[8] = NCI Yeast Anticancer Drug Screen. Data for the sgs1 mgt1 strain (AID 161);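 further: 0% = growth of cultures given vehicle only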; conditions: S. cerevisiae sgs1 mgt1 strain, hits give high values
How it was run: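 Percent growth inhibition was derived by comparing compound-exposed mutant yeast with vehicle-exposed cultures. The strain carries alterations in DNA damage repair.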

[9] = NCI Yeast Anticancer Drug Screen. Data for the CLN2oe strain (AID 163);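 further: 0% = growth of vehicle-only control cultures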; conditions: S. cerevisiae CLN2oe strain, hits give high values
How it was run: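 Whole-cell yeast growth assay. A strain engineered for altered cell-cycle control received compound, and inhibition relative to vehicle-treated cultures was recorded.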

[10] = NCI Yeast Anticancer Drug Screen. Data for the cln2 rad14 strain (AID 165);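 further: 0% = growth equal to vehicle treated cultures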; conditions: S. cerevisiae cln2 rad14 strain, hits give high values
How it was run: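 Yeast strain cln2 rad14, bearing defects in cell cycle control and DNA repair, serves as the test system; values reflect growth inhibition compared with vehicle.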

[11] = NCI Yeast Anticancer Drug Screen. Data for the bub3 strain (AID 167); conditions: S. cerevisiae bub3 mutant strain, hits give high values
How it was run: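 Steps: expose the mutant yeast strain to compound; grow alongside vehicle-treated cultures; measure growth; express inhibition against the vehicle cultures.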

[12] = NCI Yeast Anticancer Drug Screen. Data for the wt2 strain (AID 169);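 further: 0% = growth of vehicle-treated yeast cultures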; conditions: S. cerevisiae wt2 strain growth inhibition, hits give high values
How it was run: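 Treated yeast vs. vehicle-treated yeast: growth inhibition determined.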

[13] = NCI Yeast Anticancer Drug Screen. Data for the mlh1 strain (AID 171);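 further: 0% = growth of vehicle-treated control cultures of the same strain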; conditions: S. cerevisiae mlh1 strain growth inhibition, hits give high values
How it was run: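 A yeast strain with a defined genetic lesion serves as the test organism. Cultures receive compound or vehicle, and growth is measured.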

[14] = NCI Yeast Anticancer Drug Screen. Data for the sgs1 strain (AID 173);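 further: 0% = growth of vehicle-only control cultures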; conditions: S. cerevisiae sgs1 mutant, hits give high values
How it was run: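 A genetically defined yeast mutant is incubated with the test compound, and its growth is compared to that of the same strain given vehicle.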

[15] = NCI Yeast Anticancer Drug Screen. Data for the mlh1 rad18 strain (AID 175); conditions: S. cerevisiae mlh1 rad18 strain growth inhibition, hits give high values
How it was run: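 Steps: expose repair-defective yeast to compound; measure growth; express inhibition against vehicle-treated controls.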

[16] = NCI Yeast Anticancer Drug Screen. Data for the rad18 strain (AID 177); conditions: S. cerevisiae rad18 mutant growth inhibition, hits give high values
How it was run: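 Measured value is growth inhibition of a yeast strain bearing a DNA repair alteration, referenced to vehicle-treated cells.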

[17] = at 5.0 µM (retest, dose inferred, filed as 0.5)
[18] = at 50.0 µM (retest, dose inferred, filed as 5.0)

Measured: growth inhibition

CC1CC(C)(C)CC(OCCN2CCCCC2)(c2ccccc2)C1 (stereo unspecified)
active: [1]; at 100.0 µM 84% | [4]; at 100.0 µM 83% | [5]; [18] 89% | [5]; at 50.0 µM 87.8% | [5]; at 100.0 µM 82% | [7]; at 100.0 µM 99% | [8]; [18] 79% | [8]; at 50.0 µM 83.5% | [9]; at 100.0 µM 87% | [11]; [18] 74% | [11]; at 50.0 µM 78.8% | [11]; at 100.0 µM 75% | [12]; at 100.0 µM 80% | [13]; at 100.0 µM 87% | [14]; at 100.0 µM 95% | [15]; [18] 79% | [15]; at 50.0 µM 84.8% | [16]; at 100.0 µM 91%
inactive: [1]; at 1.2 µM -1% | [1]; at 3.7 µM 8% | [1]; at 11.0 µM 15% | [1]; at 33.0 µM 25% | [2]; at 1.2 µM 2% | [2]; at 3.7 µM 5% | [2]; at 11.0 µM 12% | [2]; at 33.0 µM 14% | [2]; at 100.0 µM 32% | [3]; at 1.2 µM -5% | [3]; at 3.7 µM 1% | [3]; at 11.0 µM -3% | [3]; at 33.0 µM -3% | [3]; at 100.0 µM -2% | [4]; at 1.2 µM 0% | [4]; at 3.7 µM 2% | [4]; at 11.0 µM 10% | [4]; at 33.0 µM 32% | [5]; at 1.2 µM 3% | [5]; at 3.7 µM 8% | [5]; [17] 28% | [5]; at 11.0 µM 19% | [5]; at 33.0 µM 25% | [6]; at 1.2 µM 0% | [6]; at 3.7 µM 3% | [6]; [17] 4% | [6]; at 11.0 µM 10% | [6]; at 33.0 µM 11% | [6]; [18] 10% | [6]; at 50.0 µM 36.3% | [6]; at 100.0 µM 54% | [7]; at 1.2 µM 7% | [7]; at 3.7 µM 21% | [7]; at 11.0 µM 37% | [7]; at 33.0 µM 62% | [8]; [17] 4% | [9]; at 1.2 µM 2% | [9]; at 3.7 µM 7% | [9]; at 11.0 µM 20% | [9]; at 33.0 µM 50% | [10]; [17] -1% | [10]; [18] 26% | [10]; at 50.0 µM 52.2% | [11]; at 1.2 µM -3% | [11]; at 3.7 µM 4% | [11]; [17] -16% | [11]; at 11.0 µM 17% | [11]; at 33.0 µM 52% | [12]; at 1.2 µM 0% | [12]; at 3.7 µM 5% | [12]; at 11.0 µM 21% | [12]; at 33.0 µM 32% | [13]; at 1.2 µM 1% | [13]; at 3.7 µM 5% | [13]; at 11.0 µM 17% | [13]; at 33.0 µM 15% | [14]; at 1.2 µM 3% | [14]; at 3.7 µM 12% | [14]; at 11.0 µM 40% | [14]; at 33.0 µM 63% | [15]; [17] 7% | [16]; at 1.2 µM -3% | [16]; at 3.7 µM 11% | [16]; at 11.0 µM 30% | [16]; at 33.0 µM 55%

OC(CCNCc1ccccc1)c1ccc2ccccc2c1 (stereo unspecified)
active: [1]; at 33.0 µM 87% | [1]; at 100.0 µM 90% | [2]; at 100.0 µM 72% | [4]; at 33.0 µM 84% | [4]; at 100.0 µM 96% | [5]; at 11.0 µM 72% | [5]; at 33.0 µM 92% | [5]; [18] 88% | [5]; at 50.0 µM 75.5% | [5]; at 100.0 µM 94% | [6]; [18] 76% | [7]; at 11.0 µM 85% | [7]; at 33.0 µM 96% | [7]; at 100.0 µM 99% | [8]; [18] 93% | [8]; at 50.0 µM 80.7% | [9]; at 33.0 µM 80% | [9]; at 100.0 µM 93% | [10]; [18] 80% | [10]; at 50.0 µM 75.2% | [11]; at 33.0 µM 91% | [11]; [18] 91% | [11]; at 50.0 µM 72% | [11]; at 100.0 µM 96% | [12]; at 11.0 µM 83% | [12]; at 33.0 µM 95% | [12]; at 100.0 µM 96% | [13]; at 33.0 µM 80% | [13]; at 100.0 µM 95% | [14]; at 11.0 µM 70% | [14]; at 33.0 µM 92% | [14]; at 100.0 µM 95% | [15]; [18] 96% | [16]; at 33.0 µM 70% | [16]; at 100.0 µM 87%
inactive: [1]; at 1.2 µM 15% | [1]; at 3.7 µM 42% | [1]; at 11.0 µM 69% | [2]; at 1.2 µM 2% | [2]; at 3.7 µM 33% | [2]; at 11.0 µM 41% | [2]; at 33.0 µM 60% | [3]; at 1.2 µM -5% | [3]; at 3.7 µM -12% | [3]; at 11.0 µM 13% | [3]; at 33.0 µM 27% | [3]; at 100.0 µM 21% | [4]; at 1.2 µM 14% | [4]; at 3.7 µM 34% | [4]; at 11.0 µM 63% | [5]; at 1.2 µM 15% | [5]; at 3.7 µM 44% | [5]; [17] 22% | [6]; at 1.2 µM -1% | [6]; at 3.7 µM 10% | [6]; [17] 15% | [6]; at 11.0 µM 22% | [6]; at 33.0 µM 47% | [6]; at 50.0 µM 37.9% | [6]; at 100.0 µM 58% | [7]; at 1.2 µM 32% | [7]; at 3.7 µM 56% | [8]; [17] 9% | [9]; at 1.2 µM 19% | [9]; at 3.7 µM 53% | [9]; at 11.0 µM 68% | [10]; [17] 29% | [11]; at 1.2 µM 29% | [11]; at 3.7 µM 45% | [11]; [17] 37% | [11]; at 11.0 µM 68% | [12]; at 1.2 µM 24% | [12]; at 3.7 µM 65% | [13]; at 1.2 µM -4% | [13]; at 3.7 µM 31% | [13]; at 11.0 µM 45% | [14]; at 1.2 µM 18% | [14]; at 3.7 µM 20% | [15]; [17] 51% | [15]; at 50.0 µM 65.7% | [16]; at 1.2 µM -1% | [16]; at 3.7 µM 31% | [16]; at 11.0 µM 45%

— PubChem BioAssay (NCI)
